Where a name gives a salt, the structure may show the parent alone. ± gives the standard deviation of the averaged measurements.
Test system: A549
Assay: relative viability (normalised to negative control = 1, bortezomib = 0) (fraction); higher = less cytotoxic
Conditions: inflammatory serum-free RHB-A with cytokines + LPS, 5 d + 24 h CellTiter-Blue
[1] = compound 30 nM, GSK126 pretreatment: 5 uM GSK126
[2] = compound 30 nM, GSK126 pretreatment: none (vehicle)
[3] = compound 300 nM, GSK126 pretreatment: 5 uM GSK126
[4] = compound 300 nM, GSK126 pretreatment: none (vehicle)

Structure (SMILES) | relative viability [1] | relative viability [2] | relative viability [3] | relative viability [4]
COc1cc(Nc2c(C#N)cnc3cc(OCCCN4CCN(C)CC4)c(OC)cc23)c(Cl)cc1Cl [Bosutinib(SKI-606)] | 0.984 ± 0.052 | 0.991 ± 0.061 | 0.65 ± 0.061 | 0.7617 ± 0.007
Nc1nccc(Oc2ccc(NC(=O)c3c[nH]cc(-c4ccc(F)cc4)c3=O)cc2F)c1Cl | 0.87 ± 0.13 | 0.882 ± 0.16 | 1.14 ± 0.15 | 1.12 ± 0.18
Cn1cnc(-c2cc3nccc(Oc4ccc(NC(=S)NC(=O)Cc5ccccc5)cc4F)c3s2)c1 | 0.819 ± 0.071 | 0.832 ± 0.051 | 0.838 ± 0.093 | 0.945 ± 0.065
CS(=O)(=O)CCNCc1ccc(-c2ccc3ncnc(Nc4ccc(OCc5cccc(F)c5)c(Cl)c4)c3c2)o1 [Lapatinib ditosylate; Lapatinib; Lapatinib Ditosylate] | 0.811 ± 0.091 | 0.826 ± 0.083 | 0.594 ± 0.11 | 0.562 ± 0.057
Cn1nnc2c(C(N)=O)ncn2c1=O [Temozolomide] | 0.831 ± 0.044 | 0.837 ± 0.029 | 0.828 ± 0.067 | 0.943 ± 0.061
Cc1cc(C(C)Nc2ccccc2)c2nc(N3CCOCC3)cc(=O)n2c1 (stereo unspecified) | 0.763 ± 0.083 | 0.782 ± 0.067 | 0.737 ± 0.093 | 0.8 ± 0.1
Cc1ccc([N+](=O)[O-])cc1S(=O)(=O)N(C)/N=C/c1cnc2ccc(Br)cn12 [PIK-75 Hydrochloride] | 0.0451 ± 0.0082 | 0.101 ± 0.062 | -0.00172 ± 0.0047 | -0.00104 ± 0.0047
COc1cc2c(Oc3ccc(NC(=O)C4(C(=O)Nc5ccc(F)cc5)CC4)cc3F)ccnc2cc1OCCCN1CCOCC1 | 0.797 ± 0.081 | 0.789 ± 0.037 | 0.57 ± 0.1 | 0.573 ± 0.074
NC1(c2ccc(-c3nc4ccn5c(=O)[nH]nc5c4cc3-c3ccccc3)cc2)CCC1 | 0.679 ± 0.074 | 0.691 ± 0.063 | 0.387 ± 0.011 | 0.522 ± 0.067

From the supplement of paper PMC6279402
